From PubChem
Rows were chosen to be rich in hits. Some 1.8% of all compounds tested hit in one or more screens of this group.
PME-1 inh: blocks human protein phosphatase methylesterase 1; Q9Y570; recombinant PME-1, FP-Rh probe fluorescence polarization; inhibition, % at 5.9 µM; hit rate 0.53% among 320,000; AID 2130;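 active means inhibition above the campaign mean of all compounds plus 3 SD, cut at about 26% in these data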;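 further: competitive labeling of PME-1 active site by serine hydrolase directed probe; 0% = PME-1 with DMSO and 100% = wells lacking PME-1 enzyme; inhibitors block probe labeling so polarization falls and inhibition rises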
PAD4 inh: inhibitors of human PAD4; Q9UM07; recombinant PAD4, RCA probe fluorescence polarization; inhibition, % at 6.36 µM; hit rate 0.41% among 330,000;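 active means percent inhibition above a cutoff equal to the mean of all tested compounds plus 3 SD, cut at about 15% in these data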;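 further: 0% = PAD4 with RCA probe and DMSO and 100% = probe without PAD4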
LYPLA1 inh: LYPLA1 (human) inhibition in PME1 counter-screen; O75608; recombinant LYPLA1, FP-Rh probe fluorescence polarization; inhibition, % at 5.9 µM; hit rate 0.16% among 320,000;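 active means inhibition above the mean of all tested compounds plus 3 SD, set per campaign, cut at about 14% in these data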;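 further: inhibitors block serine hydrolase probe labeling of LYPLA1 so polarization falls; 0% = enzyme with DMSO and 100% = wells lacking LYPLA1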
Target sequence (O75608 whole entry, looked up): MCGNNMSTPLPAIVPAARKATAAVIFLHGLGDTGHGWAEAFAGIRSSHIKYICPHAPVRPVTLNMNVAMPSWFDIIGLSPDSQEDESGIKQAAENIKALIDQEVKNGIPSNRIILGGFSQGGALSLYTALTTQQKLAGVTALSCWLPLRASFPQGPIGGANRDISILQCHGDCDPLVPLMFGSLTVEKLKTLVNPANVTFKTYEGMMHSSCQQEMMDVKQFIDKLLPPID
GSTO1 counter: counter-screen for RBBP9 inhibitors: inhibitors of human GSTO1; inhibition, % at 5.96 µM; recombinant GSTO1, activity-based probe fluorescence polarization; hit rate 1.1% among 300,000;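 active means inhibition above the campaign mean inhibition plus 3 SD, cut at about 35% in these data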;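 further: 0% = GSTO1-1 with DMSO and 100% = wells lacking GSTO1-1 enzyme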
Target sequence (P78417 whole entry, looked up): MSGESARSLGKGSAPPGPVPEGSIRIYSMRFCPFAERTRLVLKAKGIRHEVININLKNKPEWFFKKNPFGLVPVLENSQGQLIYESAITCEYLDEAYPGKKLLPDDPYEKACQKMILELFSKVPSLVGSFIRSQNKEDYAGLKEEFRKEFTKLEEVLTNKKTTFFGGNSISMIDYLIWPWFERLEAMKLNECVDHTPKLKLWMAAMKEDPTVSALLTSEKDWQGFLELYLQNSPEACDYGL
Fam108B inh: Fam108B inhibition, counter-screen for RBBP9 inhibitors | recombinant Fam108B, FP-Rh probe fluorescence polarization | inhibition, % at 9.51 µM | hit rate 0.33% among 300,000 | AID 1947;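 active means inhibition above the screen mean inhibition plus 3 SD, computed separately per campaign, cut at about 18% in these data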;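 further: inhibitors lower polarization as less probe binds the enzyme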
LYPLA2 inh: blocks human lysophospholipase 2, a PME1 counter-screen. recombinant LYPLA2, FP-Rh probe fluorescence polarization. AID 2177. hit rate 0.38% among 320,000. inhibition, % at 5.9 µM;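 active means inhibition above the screen-wide mean plus 3 SD, limit set per campaign, cut at about 26% in these data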;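 further: 0% = LYPLA2 with DMSO and 100% = wells lacking LYPLA2 enzyme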
* hit, by the source's call; nt = no result given.

SMILES | PME-1 inh | PAD4 inh | LYPLA1 inh | GSTO1 counter | Fam108B inh | LYPLA2 inh
CCOC(=O)CN(C(=O)COc1nc(-c2ccccc2)cc(C)c1C#N)c1ccccc1 | -5 | 0 | 1 | 5 | -5 | 0
CC(C)c1ccc(NS(=O)(=O)c2ccc(-n3cccn3)cc2)cc1 | -2 | 1 | -2 | 35* | -7 | 2
COc1ccccc1Nc1nc(Cl)c(C=O)s1 | -4 | -3 | 2 | 47* | -2 | 3
CC1(NC(=O)Cc2csc(-c3ccc(Cl)cc3)n2)CCS(=O)(=O)C1 (stereo unspecified) | nt | 0 | nt | nt | nt | nt
Cc1ccc(NS(=O)(=O)c2cccc(C(=O)N3CCN(C(=O)c4ccco4)CC3)c2)cc1 | 8 | 1 | -1 | nt | nt | -1
CC(C)c1onc(C(=O)NCCc2ccccc2)c1[N+](=O)[O-] | -1 | -1 | 3 | 37* | 2 | 3
CC(C)C(=O)N(c1ccc2oc(=O)sc2c1)S(=O)(=O)c1cccs1 | 2 | 15 | 2 | 17 | 4 | 3
Cc1ccc(NC(=O)CC2S/C(=N/N=C3/NC(=O)CS3)NC2=O)cc1 (stereo unspecified) | -11 | -1 | 0 | 14 | 2 | -1
CCN(CC)S(=O)(=O)c1cc(NC(=O)C(C)N2CCN(c3ccccn3)CC2)ccc1C (stereo unspecified) | 29* | -1 | 1 | 12 | 3 | 1
CCOc1cc(Br)c(/C=C2/C(=O)N(C)C(=S)N2CC(=O)OC)cc1OC | -1 | -2 | 0 | 2 | 4 | -2
O=C(NC1CCc2ccccc21)c1cc(COc2ccc(F)cc2Cl)on1 (stereo unspecified) | 2 | 7 | 1 | -2 | 2 | 5
COc1ccc(-c2cc(=O)n(-c3ccc([N+](=O)[O-])cc3)[nH]2)cc1 | 20 | 36* | -9 | 53* | 3 | 4
COc1ccc(CNC(=O)COC(=O)Cc2ccc(Br)cc2)cc1 | nt | 0 | nt | nt | nt | nt
Fc1ccc(-c2nnn3c2nc(NCc2ccccc2)c2ccccc23)cc1 | 2 | 1 | 0 | -10 | 2 | 3
Oc1cc2c(cc1CN1CCN(c3ncccn3)CC1)OCO2 | -2 | -3 | 2 | 1 | 1 | 3
CCN(CC)S(=O)(=O)c1cc(NC(=O)CNc2cccc(S(=O)(=O)N3CCOCC3)c2)ccc1C | -2 | -1 | -1 | 8 | 1 | -2
O=S(=O)(/N=C/c1ccccc1O)c1cccs1 | -4 | 0 | 2 | 2 | 5 | -2
Cn1cccc1C1CCCN1CC(=O)Nc1ccc(C(N)=O)cc1 (stereo unspecified) | nt | -1 | nt | nt | nt | nt
O=C1NC(Cc2ccccc2)c2nc3ccc(F)cc3c(=O)n2-c2cc(Cl)ccc21 (stereo unspecified) | nt | 0 | nt | nt | nt | nt
CCCCn1c(/C=N/Nc2nc3ccccc3[nH]2)nc2ccccc21 | 52* | -8 | -7 | -9 | 4 | 3
COc1cccc2c1OC1(C)CC2NC(=O)N1c1cccc(C(=O)N2CCN(c3ccccc3)CC2)c1 (stereo unspecified) | 1 | 2 | 0 | 4 | 4 | 1
Cc1ccc(NC(=O)Cn2cnc3c(cnn3C(C)(C)C)c2=O)cc1 | -2 | 1 | 0 | 6 | 0 | 3
CC(=O)NN1C(=O)c2ccccc2NC1c1ccc([N+](=O)[O-])o1 (stereo unspecified) | -2 | -1 | 1 | 17 | 1 | 5
COc1ccc(OCc2nnc(SCC(=O)Nc3ccccc3C#N)o2)cc1 | 1 | -2 | 2 | 6 | 0 | -1
O=C(COC(=O)[C@H](Cc1ccccc1)NC(=O)c1ccco1)Nc1ccccc1OC(F)F | nt | 2 | nt | nt | nt | nt
COc1ccc(/C=N\NC(=O)c2cc(O)c(O)c(O)c2)cc1CN1CCN(c2ccc(F)cc2)CC1 | 21 | -3 | -19 | 52* | 14 | -18
O=C1CNC(=S)N1CCc1ccc(O)c(O)c1 | 1 | -3 | 1 | 60* | 0 | 3
O=C(O)CC/C(=C\c1ccc(N2CCCC2)c([N+](=O)[O-])c1)c1nc2ccccc2s1 | 40* | -2 | 9 | -12 | -2 | 7
CC(=O)c1cccc(Nc2nc(-c3ccccc3)nc3ccccc23)c1 | 0 | -4 | -4 | 0 | 3 | -3
